Pf Dd2 growth – qHTS Primary assay for Inhibitors of Plasmodium falciparum Dd2 growth in vitro | 120,000 compounds, 4.3% hits | P. falciparum Dd2 growth, SYBR Green, 72 h | Potency, µM (top dose mostly 28.9 µM), for inactives: top-dose activity, negative = inhibition, hits mostly inhibitors; active means well fitted inhibition curve with a large enough effect;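 further: plate controls were DMSO vehicle for no effect and reference drug for full effect; nearly all actives have a fitted effect of over 65% in size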
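Infected erythrocytes (Dd2, 0.3% parasitemia, 2.5% hematocrit final) are added to compound in RPMI-1640/Albumax II medium, grown 72 h at 37C in low oxygen, then lysed with saponin/Triton-X containing SYBR Green and read by fluorescence.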
An asterisk follows results filed as active; i = inactive; [ ] = dose if it differs, or a comment. Shown is part of a subset that was picked to be rich in hits. Potency means the concentration at half of the fitted maximal effect.

SMILES	Pf Dd2 growth
COc1ccc(Cn2c(C3CCN(C(=O)Cc4cccc(C)c4)CC3)n[nH]c2=O)cc1	-4%
O=C(Nc1ccc(F)c(F)c1)c1cc(S(=O)(=O)NC2CCCC2)ccc1F	22%
Cc1noc(C)c1S(=O)(=O)N1CCC(C(=O)NCCc2noc(C3CC3)n2)CC1	-1%
O=C1CN([S+](=O)([O-])C2CC2)CCN1c1ccc(Cl)nn1	13%
Cc1ccc(NC(=O)Cn2cccc2-c2nc(-c3ccc4c(c3)OCO4)no2)c(Cl)c1	-11%
CC1CCc2c(sc(NC(=O)c3ccccc3)c2C(=O)Nc2ccccc2)C1 (configuration not stated)	13µM*
CCN(CC)c1cc2c(cc1F)c(=O)c(S(=O)(=O)c1cccc(C)c1)cn2C	9%
O=C1[C@@H]2C[C@@H](CN2Cc2nccs2)Oc2ccccc2N1CC1CC1	i
COCCNC(=O)C1CCCN(c2nc3ncccc3o2)C1 (configuration not stated)	-12%[44.1 µM]
COCC1(CNCc2c(C)noc2C)C[C@@H](O)[C@@H](O)C1 (some centres not stated)	-24%[44.1 µM]
COc1ccc(Nc2cnc3ccc(-c4ccccc4OC)nn23)cc1OC	-4%[44.1 µM]
CCCn1c(C)cnc1CCNC(=O)CCC1CCCC1	2.5µM*
COc1ccc(CC(=O)N2CCN(c3cc(-c4cccs4)[nH]n3)CC2)cc1OC	0%
CCOC(=O)c1cc(-c2ccccc2)n(CC(=O)Nc2cc(Cl)c(OC)cc2OC)c1C	i
O=C(O)CSc1c2c(nc3cc(C(=O)Nc4ccc(F)c(Cl)c4)ccc13)CCC2	-27%
O=C(c1ccc(F)c(F)c1)N1CCC(n2cc(-c3nc(-c4ccccc4)no3)nn2)C1 (configuration not stated)	63%
COc1ccccc1C(=O)Nc1ccnn1C1CCN(C(=O)CCN)CC1	-4%
COc1ccccc1C(=O)NCc1ccc2c(c1)CCN2C(=O)c1cccc(C)c1	i
COCCOC(=O)C1=C(C)N=C2SC=C(CC(=O)Nc3cccc(OC)c3)N2C1c1ccccc1 (configuration not stated)	-1%
O=C(NCCc1cccs1)C1CCCN(c2cnn(Cc3ccccc3)c(=O)c2)C1 (configuration not stated)	-28%
COCCNC(=O)[C@@H]1[C@H](c2cc(OC)c(OC)c(OC)c2)c2cc3c(cc2[C@H](O)[C@H]1CO)OCO3	-14%
Cc1cncnc1C1CCN(c2cc(C3CC(N)C3)ncn2)CC1 (configuration not stated)	-26%
Cc1noc(C)c1CC(=O)N1CCCC(Cc2nc(C3CCOCC3)no2)C1 (configuration not stated)	50%
O=C(NCc1ccccc1)N[C@H]1CO[C@H]2[C@@H]1OC[C@@H]2n1cc(-c2ccccn2)nn1	-6%[44.1 µM]
CCC1CN(C(=O)c2ccc3ccccc3n2)CCC(=O)N1Cc1ccccc1 (configuration not stated)	-26%
SMILES	Pf Dd2 growth
CCc1ccccc1NC(=O)Cn1c(-c2ccccc2)nc(C)cc1=O	-4%
Cc1ccccc1-n1c(/C=C/c2ccccc2F)nc2ccccc2c1=O	10µM*
CN1CCCCCCN(C(=O)c2ccnn2C)[C@H]2CCC[C@H]2C1=O	2%
Fc1ccc(-c2nc(Nc3cccc(C(F)(F)F)c3)nc3c2COc2ccccc2-3)cc1	10µM*
CCc1ccc(C2c3c(-c4ccccc4)n[nH]c3C(=O)N2c2ccc(C(=O)O)cc2)cc1 (configuration not stated)	-10%
COc1ccccc1-c1nc2c(c(SCC(=O)Nc3c(C)cc(C)cc3C)n1)Cc1c(CO)cnc(C)c1O2	-16%
C=C[C@H]1CN2CC[C@H]1C[C@@H]2CNC(=O)N1CCOCC1	1%[44.1 µM]
Cc1ccc(C(=O)NC2CCN(c3cnn(C)c(=O)c3)CC2)cc1F	4%
O=C1CCN(Cc2ccccc2)CCOCCN1	0%
Clc1ccccc1C1(c2ccnc(C3CC3)n2)CCNCC1	2.2µM*
Cc1cccc(-c2cnc3[nH]cc(CC(=O)N4CCOCC4)c3c2)c1	-9%[44.1 µM]
O=C1C(O)C2(CCCCC2)N1C1CCNCC1 (configuration not stated)	10%
O=C(Nc1cccc(F)c1)[C@@H]1C[C@@H](c2ccc(F)cc2)N([S+](=O)([O-])c2cccnc2)C1	i
CCN1CCCC2(Cc3ccccc3CN(C(=O)CCNC(C)=O)C2)C1 (configuration not stated)	11%
COc1cc2c(C(=O)N3CCN(c4cccc(C(F)(F)F)c4)CC3)cn(CC(C)C)c(=O)c2cc1OC	8.9µM*
Cc1ccc(C)c(N2CCN(C(=O)C3CCN(S(=O)(=O)c4ccc5[nH]c(=O)oc5c4)CC3)CC2)c1	5.6µM*
CCc1ccc(NC(=O)N2CC=C(c3c[nH]c4ccccc34)CC2)cc1	i
Cc1ccc(-n2c(C3CCN(C(=O)Cc4ccccc4Cl)CC3)n[nH]c2=O)cc1	-17%
COc1ccc(C(=O)N[C@H]2C[C@@H](c3nc(-c4ccccc4)no3)N(C)C2)cc1	i
Fc1ccccc1-c1noc(-c2nc(-c3ccccc3F)no2)n1	-1%
O=C([C@@H]1C[C@H](Oc2cccnc2)CN1C(=O)Cc1cccc(F)c1)N1CCOCC1	36%
COc1ccc(CNC(=O)C[C@@H]2C[C@H]3O[C@H](CN)[C@@H](O)[C@H]3O2)cc1	14%[44.1 µM]
COCCNC(=O)C1COC2(CCN(C(=O)c3ccccc3F)CC2)N1C(=O)c1cccc(C)c1 (configuration not stated)	i
CCCNC(=O)N1CCC2(CC1)C(=O)N(C)c1ccccc12	66%
COc1ccc(CCC(=O)N2CCCN(c3cc(-c4ccc(Br)cc4)[nH]n3)CC2)cc1	-8%
SMILES	Pf Dd2 growth
CCOc1ccc(C(=O)N2[C@@H]3CC[C@H]2CC(NC(=O)c2cnc(C)cn2)C3)cc1OCC (some centres not stated)	-19%
CN1CCC(Cc2noc(C3CC(=O)N(Cc4cccnc4)C3)n2)CC1 (configuration not stated)	-6%
Cc1ccc(-n2nc(C(=O)N3CCN(c4cc(C)ccc4C)CC3)c3c4ccccc4n(C)c3c2=O)cc1	31%
Cc1ccc(CN(C)Cc2cccc(C(F)(F)F)c2)cc1	-8%[44.1 µM]
O=C(COc1ccccc1)Nc1ccc2c(c1)CN(Cc1ccccc1F)C(=O)CO2	i
COc1ccc(CN2CCNc3cc(-c4ccnc(C)c4)ncc3C2)cc1O	-4%[44.1 µM]
O=C1Nc2ccccc2CC12CCCN2CC1CCOCC1 (configuration not stated)	-7%
COc1cc2nc(Nc3ccc(C)c(C)c3)nc(N)c2cc1OC	0.1µM*
COCCNC(=O)c1ccc(Cn2c(SCC(N)=O)nc3ccccc3c2=O)cc1	-27%
Cc1cccc(C)c1CN1CCCC12Cc1ccccc1CNC2=O (configuration not stated)	2.5µM*
COc1ccc(CCNC(=O)CC2CCOCC2)cc1OC	52%
CCC1CN(C(=O)N2CCC(C(=O)NCCc3ccc(OC)cc3OC)CC2)c2cc(C)ccc2O1 (configuration not stated)	5.6µM*
Cc1cc(C2CCCN2C(=O)c2ccc(F)cc2F)on1 (configuration not stated)	-8%
COc1cc(Nc2nc(-c3ccccc3)no2)cc(OC)c1OC	-4%
CCC(Sc1nc2ccccc2c2nc(CCc3c(C)n[nH]c3C)nn12)C(=O)Nc1ccc(F)cc1 (configuration not stated)	7.9µM*
COc1ccccc1OCc1cc(C(=O)N2CCC(C(C)(C)O)CC2)n[nH]1	-20%
CCN1c2cc(C(=O)Nc3ccc(OC(F)(F)F)cc3)ccc2C(=O)N2CCCCC21 (configuration not stated)	1.8µM*
CN(C)C(=O)[C@H]1CN2CCC1C[C@@H]2Cn1cc(C2(O)CCCCC2)nn1 (some centres not stated)	12%[44.1 µM]
Cc1nc(-c2c3n(c(=O)n(Cc4ccccc4)c2=O)CCCCC3)no1	-21%
